Data reported in PubChem BioAssay AID1463 (National Center for Advancing Translational Sciences (NCATS), 2008).
The whole screen tested about 280,000 compounds, of which about 2,600 (0.93%) were called active. Another 8% or so got no clear call; they are omitted. The call rests on the fitted dose curve; in most records, active means well fitted curve in the direction sought with a large enough effect; inconclusive means small, poorly fitted or top-dose-only effect; inactive means flat fitted curve, though single readings scatter. Shown is part of a subset that was picked to be rich in actives. Where a call stands in place of a potency, no number is given.

assay: Counterscreen qHTS for Inhibitors of Tau Fibril Formation, Fluorescence Polarization; details: tau K18 P301L Alexa594 fluorescence, heparin fibrillization; series mostly up to 57.7 µM; further: nearly all actives have a fitted effect of over 55% in size
Summary of the method: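 Human tau K18 P301L (15 uM unlabeled, 0.24 uM Alexa 594-labeled) in 100 mM sodium acetate pH 7 with 20 uM heparin, 6 hr at 37 C. ThT 30 uM added, 1 hr ambient; Alexa 594 FP and total fluorescence read at 555/632 nm.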
Potency means the concentration at half of the fitted maximal effect; tags describe the fitted curve by direction and shape or compound fluorescence and quenching.

Row | SMILES | Potency
1 | Oc1ccc2ccccc2c1C=Nc1ccccc1 | inactive
2 | CCCCn1c(CNC(=O)C23CC4CC(CC(C4)C2)C3)nnc1SCC(=O)Nc1ccc(C)cc1 | inactive
3 | COc1ccc2c(c1OC)C(=O)c1ccccc1C2=O | inactive
4 | COc1ccc(-c2cc(-c3ccc(N)cc3)nc(N)c2C#N)cc1OC | 28.2 µM [quencher] (active)
5 | Cc1cc(/C=N/NC(=O)c2cccnc2)c(C)n1CC(C)C | inactive
6 | CCn1c(-c2cc(OC)ccc2OC)csc1=Nc1c(C)n(C)n(-c2ccccc2)c1=O | inactive
7 | Cc1ccc(NC(=O)Nc2cccc(C(F)(F)F)c2)nc1 | inactive
8 | O=C(COC(=O)c1c2c(nc3ccccc13)/C(=C\c1cccs1)CCC2)Nc1ccccc1Cl | inactive
9 | COc1ccc2nc(NC(=O)[C@@H]3CCCN3C(=O)c3cccs3)sc2c1 | inactive
10 | COc1ccccc1Nc1ncnc2c1oc1ccccc12 | inactive
11 | COc1ccc(Cl)cc1NC(=O)CCN1CCOCC1 | inactive
12 | CCOC(=O)c1c(NC(=S)Nc2ccccc2C)sc2c1CCC2 | inactive
13 | COc1ccc(N=C(C)c2sc3ccccc3c2O)cc1 | inactive
14 | COc1ccc(NC(=O)c2cn(-c3ccccc3)nc2SC)cc1 | 17.8 µM [quencher] (active)
15 | Cc1cc(C)cc(-n2ccnc2SCC(=O)Nc2nc3ccccc3s2)c1 | inactive
16 | Oc1ccc(/C=N/N(Cc2ccccc2)c2ccccc2)cc1 | 15.8 µM [quencher] (active)
17 | O=C(CSc1nc2ccccc2s1)Nc1ccc(C(=O)O)cc1 | inactive
18 | Cc1ccc(Oc2c(C(F)(F)F)oc3c(CN4CCCCC4)c(O)ccc3c2=O)cc1 | inactive
19 | C[n+]1ccc(/C=C/c2c[nH]c3ccccc23)cc1 | inactive
20 | COCCNc1ccnc(-c2cccc(NS(C)(=O)=O)c2)n1 | inactive
21 | COc1cccc(NC(=O)Nc2nnc(N3CCCCC3C)s2)c1 (stereo not given) | 12.6 µM [quencher] (active)
22 | COc1cc(OC)c(OC)cc1/C=C/c1nc2ccccc2c(=O)n1-c1ccc(Br)c(C)c1 | inactive

Row | SMILES | Potency
23 | CCN(CC)CCNC(=O)Cn1ncc2c3ccccc3n(Cc3ccccc3C)c2c1=O | inactive
24 | COc1cc(NC(=O)Cn2nc(-c3ccc(C)c(C)c3)ccc2=O)cc(OC)c1 | inactive
25 | CC(=O)N1CCc2cc(S(=O)(=O)NC(Cc3ccccc3)C(=O)NCc3ccc(C)cc3)ccc21 (stereo not given) | inactive
26 | CCc1ccc(CNC(=O)c2ccc(CS(=O)c3ccc(Br)cc3)o2)cc1 (stereo not given) | inactive
27 | Cc1cc(C)c(NC(=O)CN2C(=O)c3cccnc3Oc3ccc(Cl)cc32)c(C)c1 | inactive
28 | Cc1ccc(Oc2cc(NC(=O)CCCn3nc(C)c([N+](=O)[O-])c3C)cc([N+](=O)[O-])c2)cc1 | 4.47 µM [quencher] (active)
29 | CCOc1ccccc1C(=O)NC1(C(F)(F)F)NC(=O)N(CCc2ccc(OC)c(OC)c2)C1=O (stereo not given) | inactive
30 | CCOc1ccc2nc(Nc3nc4ccc(NC(C)=O)cc4s3)sc2c1 | 15.8 µM [quencher] (active)
31 | Fc1ccc2[nH]c3c(N4CCN(Cc5ccc6c(c5)OCO6)CC4)ncnc3c2c1 | 25.1 µM [quencher] (active)
32 | COc1ccc(S(=O)(=O)NC(C)C(=O)Nc2cccc([N+](=O)[O-])c2)cc1 (stereo not given) | inactive
33 | CN1CCN(C2(CNC(=O)COc3ccc(C(C)(C)C)cc3)CCCCC2)CC1 | inactive
34 | CN1C(=O)C(CC(=O)Nc2ccccc2)S/C1=N/c1nccs1 (stereo not given) | inactive
35 | Cc1ccc2c(=O)c(C(=O)c3ccc(Cl)cc3)cn(CC(=O)NC3CCCCC3)c2n1 | inactive
36 | c1cnc(Nc2nc(-c3ccc4ccccc4c3)cs2)nc1 | inactive
37 | O=[N+]([O-])c1cc(Br)c(O)c(/C=N/Nc2nc3ccccc3s2)c1 | 7.94 µM [quencher] (active)
38 | NC(=O)c1ccc(NC(=O)COC(=O)c2c3c(nc4ccccc24)/C(=C\c2ccc4c(c2)OCO4)CCC3)cc1 | 8.91 µM [quencher] (active)
39 | COc1cccc(Nc2nnc(SCC(=O)N3CC(C)OC(C)C3)s2)c1 (stereo not given) | inactive
40 | Cn1c(SCC(=O)N2CCCc3ccccc32)ncc(C(=O)Nc2ccc(F)cc2)c1=O | inactive
41 | CCNC(=O)N1c2ccccc2Sc2ccccc21 | inactive
42 | Cc1ccc(C(=O)Nc2c(C(=O)NC(C)(C)C)oc3ccccc23)cc1 | inactive
43 | Cc1ccccc1CNC(=O)c1ccc(NC(=O)N2CCCCc3ccccc32)cc1 | inactive
44 | CC1(C)CC(=O)c2ccc(O)cc2O1 | inactive

Row | SMILES | Potency
45 | COc1cccc(/C=N\NC(=O)C2=NNC(=O)C2C)c1O (stereo not given) | inactive
46 | COc1ccc(C)cc1NC(=O)CCc1c(C)nn(-c2ccc(N3CCOCC3)nn2)c1C | inactive
47 | O=C(CN1CCN(CC(=O)Nc2ccc3c(c2)OCO3)CC1)Nc1ccc(F)cc1 | inactive
48 | CCOC(=O)c1ccc(NC(=O)c2c(NCc3cccc(OC)c3)sc3c2CCC3)cc1 | inactive
49 | CCc1ccc(NC(=O)Cn2nc(C)c([N+](=O)[O-])c2C)cc1 | inactive
50 | COc1ccc(OC)c(Nc2nc(-c3ccc(O)c(O)c3)cs2)c1 | 14.1 µM [quencher] (active)
51 | CC(=O)Nc1ccc(NC(=O)CSc2ncnc3c2cnn3Cc2ccccc2)cc1 | inactive
52 | CCOc1cc(C2C(C(=O)OC)=C(C)NC3=C2C(=O)c2ccccc23)ccc1O (stereo not given) | 17.8 µM [quencher] (active)
53 | CCCCCCC(=O)Nc1nc(C)c(-c2csc(Nc3cccc(OC)c3)n2)s1 | 8.91 µM [quencher] (active)
54 | COc1cccc(C(=O)N(Cc2cccc(Cl)c2)Cc2ccco2)c1 | inactive
55 | COc1ccccc1CC(=O)Nc1ccc([N+](=O)[O-])cc1OC | inactive
56 | CC(Nc1oc(-c2ccccc2)nc1-c1ccccc1)c1ccccc1 (stereo not given) | inactive
57 | O=C(Nc1cccc(Cl)c1)OCc1ccccn1 | inactive
58 | CCCOc1ccc(-c2cccc(NS(=O)(=O)c3ccccc3)c2)nn1 | inactive
59 | CN(C)c1cccc(C(=O)Nc2nc3ccc(S(=O)(=O)NC(C)(C)C)cc3s2)c1 | inactive
60 | CCOC(=O)C1=C(C)N=C2c3ccccc3C(=O)C2C1c1ccc(Br)cc1 (stereo not given) | 11.2 µM [quencher] (active)
61 | COc1ccc2nc(Nc3nc(-c4cc5ccccc5oc4=O)cs3)sc2c1 | inactive
62 | Cc1cc([N+](=O)[O-])ccc1NC(=O)c1ccc(NC(=O)C(C)C)cc1 | inactive
63 | COC(=O)c1[nH]c2ccccc2c1NS(=O)(=O)c1ccc(OC)cc1OC | inactive
64 | Fc1ccc(CN2CCc3nc(Nc4ccccc4)ncc3C2)cc1F | inactive
65 | Cc1ccc(C(=O)Nc2ccc(C(=O)O)cc2)cc1S(=O)(=O)Nc1ccccc1 | inactive
